The supplement of paper PMC10849652
Targets with a hit are over-represented here; the source holds about 8,800 in all. About 0.5% of all pairs of compound and target were hits.

Columns and labels:
Experiment in all cases: log2 fold change, soluble protein after heating vs DMSO (PISA); higher = thermal stabilisation; K562 lysate, 10 uM; active = over 0.2 and 3.5 SD of the protein, either way, in both replicates (recomputed)
erlotinib = compound: C#Cc1cccc(Nc2ncnc3cc(OCCOC)c(OCCOC)cc23)c1 [erlotinib]
How it was run: (§1)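 Soluble protein was defined as the supernatant remaining after 21,000xg for 90 min, following pooling of heated aliquots and adjustment to 0.5% NP-40 at 4°C. Before that, crude K562 extract at 1 mg/mL protein in PBS pH 7.4 with 1 mM MgCl2 was treated with 10 μM compound for 30 min and heated for 3 min across 48°C-58°C. Quantification used TMTpro 16plex LC-MS/MS with channel sums equalised, and values are log-two fold changes in thermal stability relative to solvent controls from duplicates.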

[1] = compound: C/C(=N\NC(=O)C1=CC(=CC=C1)S(=O)(=O)N2CCOCC2)/C3=C(C=CC(=C3)Cl)O
How it was run: as §1

[2] = compound: C1=CC(=CC=C1C2=NC3=C(N2)C=C(C=C3)C(=O)N)OC4=CC=C(C=C4)Cl
How it was run: as §1

[3] = compound: C1=CC2=C(C=CC(=C2)/C=C\3/C(=O)NC(=NCC4=CC=CS4)S3)N=C1
How it was run: as §1

[4] = compound: C1=CC2=NC=CN=C2C=C1/C=C/3\C(=O)NC(=O)S3
How it was run: as §1

[5] = compound: C1=CC=C(C=C1)C2=NC(=C(N2)C3=CC=NC=C3)C4=CC(=C(C=C4)Cl)O
How it was run: as §1

[6] = compound: C1=CC=C2C(=C1)C3=NNC4=CC=CC(=C43)C2=O
How it was run: as §1

[7] = compound: C1CCN(C1)C(=O)NC2=CC=CC(=C2)NC3=NC=C(C(=N3)NCCC4=CN=CN4)Br
How it was run: as §1

[8] = compound: C1CN(CCC1(CC2=CC=C(C=C2)Cl)N)C3=NC=NC4=C3C=CN4
How it was run: as §1

IRAK-1-4 Inhibitor I = compound: C1COCCN1CCN2C3=CC=CC=C3N=C2NC(=O)C4=CC(=CC=C4)[N+](=O)[O-] [IRAK-1-4 Inhibitor I]
How it was run: as §1

Measured: log2 fold change

BTK isoform 2 (UniProt Q06187)
inactive: erlotinib 0.002 | [1] 0.017 | [2] -0.046 | [3] 0.031 | [4] 0.025 | [5] -0.005 | [6] -0.05 | [7] 0.077 | [8] -0.052 | IRAK-1-4 Inhibitor I -0.017

CHAC2 (UniProt Q8WUX2)
inactive: erlotinib 0.019 | [1] 0.097 | [2] 0.049 | [3] 0.022 | [4] -0.023 | [5] 0.055 | [6] -0.012 | [7] 0.032 | [8] 0.044 | IRAK-1-4 Inhibitor I -0.038

C5orf51 (UniProt A6NDU8)
inactive: erlotinib 0.024 | [1] 0.004 | [2] -0.008 | [3] -0.026 | [4] 0.04 | [5] 0.007 | [6] -0.038 | [7] -0.027 | [8] 0.055 | IRAK-1-4 Inhibitor I -0.025

CDK5RAP1 (UniProt Q96SZ6)
UniProt Q96SZ6, sequence (Q96SZ6 whole entry, looked up): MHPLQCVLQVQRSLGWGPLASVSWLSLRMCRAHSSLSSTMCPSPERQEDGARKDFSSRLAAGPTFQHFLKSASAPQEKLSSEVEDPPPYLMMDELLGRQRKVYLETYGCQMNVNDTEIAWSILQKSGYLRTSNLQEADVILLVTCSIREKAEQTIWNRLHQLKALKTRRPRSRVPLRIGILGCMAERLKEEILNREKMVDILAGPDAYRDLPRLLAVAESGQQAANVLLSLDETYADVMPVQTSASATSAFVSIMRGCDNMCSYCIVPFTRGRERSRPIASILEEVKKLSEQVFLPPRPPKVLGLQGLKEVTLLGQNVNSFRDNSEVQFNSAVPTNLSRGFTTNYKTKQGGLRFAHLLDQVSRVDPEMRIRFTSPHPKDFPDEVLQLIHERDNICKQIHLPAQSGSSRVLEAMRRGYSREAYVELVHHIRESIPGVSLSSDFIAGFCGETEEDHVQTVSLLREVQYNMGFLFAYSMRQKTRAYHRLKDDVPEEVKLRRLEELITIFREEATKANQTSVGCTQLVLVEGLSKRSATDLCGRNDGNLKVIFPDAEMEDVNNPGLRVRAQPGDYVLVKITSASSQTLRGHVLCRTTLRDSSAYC
active: [4] -0.392
inactive: erlotinib -0.059 | [1] 0.007 | [2] -0.029 | [3] 0.005 | [5] 0.043 | [6] 0.016 | [7] -0.016 | [8] 0.041 | IRAK-1-4 Inhibitor I -0.018

CBX1 (UniProt P83916)
UniProt P83916, sequence (P83916 whole entry, looked up): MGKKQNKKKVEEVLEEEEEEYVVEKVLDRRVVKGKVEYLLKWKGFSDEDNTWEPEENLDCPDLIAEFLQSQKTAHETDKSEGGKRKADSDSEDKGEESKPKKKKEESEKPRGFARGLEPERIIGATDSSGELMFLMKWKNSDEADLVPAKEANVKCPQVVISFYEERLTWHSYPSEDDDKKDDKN
inactive: erlotinib -0.012 | [1] -0.158 | [2] -0.012 | [3] -0.006 | [4] 0.03 | [5] -0.017 | [6] 0.017 | [7] 0.008 | [8] 0.03 | IRAK-1-4 Inhibitor I 0.029

ATG4B (UniProt Q9Y4P1)
UniProt Q9Y4P1, sequence (Q9Y4P1 whole entry, looked up): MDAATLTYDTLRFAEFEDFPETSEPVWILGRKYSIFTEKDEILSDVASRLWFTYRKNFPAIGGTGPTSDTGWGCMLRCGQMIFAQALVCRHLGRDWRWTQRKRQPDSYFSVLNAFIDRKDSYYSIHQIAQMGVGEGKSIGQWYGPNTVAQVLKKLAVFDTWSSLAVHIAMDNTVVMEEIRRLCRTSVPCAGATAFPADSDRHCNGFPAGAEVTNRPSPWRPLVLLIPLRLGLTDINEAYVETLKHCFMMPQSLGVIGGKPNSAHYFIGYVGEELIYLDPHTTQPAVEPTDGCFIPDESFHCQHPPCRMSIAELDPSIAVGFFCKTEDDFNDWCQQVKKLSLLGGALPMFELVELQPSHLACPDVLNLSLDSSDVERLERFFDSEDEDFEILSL
inactive: erlotinib 0.012 | [1] 0.002 | [2] -0.022 | [3] -0.024 | [4] 0.028 | [5] -0.019 | [6] -0.007 | [7] 0.008 | [8] -0.004 | IRAK-1-4 Inhibitor I 0.019

CCNY (UniProt Q8ND76)
inactive: erlotinib -0.082 | [1] -0.033 | [2] 0.041 | [3] -0.037 | [4] 0.052 | [5] 0 | [6] 0.168 | [7] -0.016 | [8] -0.032 | IRAK-1-4 Inhibitor I 0.063

CHAF1A (UniProt Q13111)
inactive: erlotinib -0.017 | [1] -0.089 | [2] -0.005 | [3] -0.004 | [4] -0.005 | [5] 0.009 | [6] -0.008 | [7] -0.025 | [8] 0.036 | IRAK-1-4 Inhibitor I -0.011

C18orf32 (UniProt Q8TCD1)
inactive: erlotinib 0.089 | [1] 0.126 | [2] 0.009 | [3] -0.06 | [4] -0.026 | [5] 0.011 | [6] 0.003 | [7] -0.049 | [8] -0.032 | IRAK-1-4 Inhibitor I -0.026

CCNB2 (UniProt O95067)
inactive: erlotinib 0.037 | [1] 0.038 | [2] 0.075 | [3] -0.061 | [4] -0.008 | [5] 0.008 | [6] -0.125 | [7] -0.02 | [8] 0.027 | IRAK-1-4 Inhibitor I 0.033

BET1 (UniProt O15155)
inactive: erlotinib 0.025 | [1] -0.092 | [2] -0.059 | [3] 0.033 | [4] 0.08 | [5] 0.033 | [6] -0.015 | [7] 0.039 | [8] 0.018 | IRAK-1-4 Inhibitor I 0.006

CEP152 (UniProt O94986)
UniProt O94986, sequence (O94986 whole entry, looked up): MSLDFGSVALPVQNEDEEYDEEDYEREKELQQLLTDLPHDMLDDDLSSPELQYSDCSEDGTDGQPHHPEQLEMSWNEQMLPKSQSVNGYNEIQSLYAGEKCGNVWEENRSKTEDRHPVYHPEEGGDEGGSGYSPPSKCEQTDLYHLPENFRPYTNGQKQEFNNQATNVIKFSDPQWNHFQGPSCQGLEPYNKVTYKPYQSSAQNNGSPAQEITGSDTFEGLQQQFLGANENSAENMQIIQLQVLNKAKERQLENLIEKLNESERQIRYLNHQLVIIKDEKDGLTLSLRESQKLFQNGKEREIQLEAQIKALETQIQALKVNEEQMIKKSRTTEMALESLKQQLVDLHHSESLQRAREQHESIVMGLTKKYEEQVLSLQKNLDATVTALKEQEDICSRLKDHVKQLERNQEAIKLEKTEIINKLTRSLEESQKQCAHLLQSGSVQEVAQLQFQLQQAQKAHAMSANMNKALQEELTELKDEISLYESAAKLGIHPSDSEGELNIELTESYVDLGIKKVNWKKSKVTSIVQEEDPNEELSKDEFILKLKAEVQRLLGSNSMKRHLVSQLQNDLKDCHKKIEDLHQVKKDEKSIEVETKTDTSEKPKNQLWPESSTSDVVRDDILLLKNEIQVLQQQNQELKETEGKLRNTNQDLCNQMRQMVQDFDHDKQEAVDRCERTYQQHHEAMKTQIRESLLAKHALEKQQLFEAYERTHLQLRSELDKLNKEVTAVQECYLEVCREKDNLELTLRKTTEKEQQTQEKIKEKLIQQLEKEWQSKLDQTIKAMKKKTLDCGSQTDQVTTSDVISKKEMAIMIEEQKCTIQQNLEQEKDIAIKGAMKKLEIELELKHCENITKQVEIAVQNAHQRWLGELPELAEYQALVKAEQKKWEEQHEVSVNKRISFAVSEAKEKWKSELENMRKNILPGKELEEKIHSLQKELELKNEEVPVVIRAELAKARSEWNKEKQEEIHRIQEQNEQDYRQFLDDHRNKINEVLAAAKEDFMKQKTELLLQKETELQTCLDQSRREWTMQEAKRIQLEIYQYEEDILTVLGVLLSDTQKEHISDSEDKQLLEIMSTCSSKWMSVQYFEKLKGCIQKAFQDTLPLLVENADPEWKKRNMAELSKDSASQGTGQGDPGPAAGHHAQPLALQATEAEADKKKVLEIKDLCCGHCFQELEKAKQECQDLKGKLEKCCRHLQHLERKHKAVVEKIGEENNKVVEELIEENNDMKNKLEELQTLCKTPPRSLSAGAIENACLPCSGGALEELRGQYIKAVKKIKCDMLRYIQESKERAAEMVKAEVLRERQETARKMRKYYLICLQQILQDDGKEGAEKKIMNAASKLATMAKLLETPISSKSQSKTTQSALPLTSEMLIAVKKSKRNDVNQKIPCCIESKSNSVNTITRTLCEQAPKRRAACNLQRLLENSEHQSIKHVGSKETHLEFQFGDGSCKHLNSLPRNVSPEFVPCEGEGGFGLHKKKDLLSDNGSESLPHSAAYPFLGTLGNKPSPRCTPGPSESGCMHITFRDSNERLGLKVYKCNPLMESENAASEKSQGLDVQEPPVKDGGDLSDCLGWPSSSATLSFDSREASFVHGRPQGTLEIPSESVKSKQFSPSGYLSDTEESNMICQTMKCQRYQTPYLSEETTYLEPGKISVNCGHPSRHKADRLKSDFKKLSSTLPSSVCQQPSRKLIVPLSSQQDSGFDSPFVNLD
inactive: erlotinib -0.011 | [1] -0.043 | [2] 0.142 | [3] -0.1 | [4] 0.139 | [5] 0.099 | [6] 0.123 | [7] -0.07 | [8] 0.073 | IRAK-1-4 Inhibitor I 0.086

BTRC (UniProt Q9Y297)
inactive: erlotinib 0.002 | [1] 0.085 | [2] -0.078 | [3] 0.001 | [4] 0 | [5] -0.007 | [6] 0.029 | [7] -0.138 | [8] -0.028 | IRAK-1-4 Inhibitor I 0.018

BCR (UniProt P11274)
inactive: erlotinib -0.006 | [1] 0.037 | [2] 0.047 | [3] 0.012 | [4] -0.01 | [5] 0.004 | [6] -0.052 | [7] -0.025 | [8] -0.011 | IRAK-1-4 Inhibitor I -0.041

ATR (UniProt Q13535)
inactive: erlotinib -0.025 | [1] -0.012 | [2] -0.055 | [3] 0.336 | [4] 0.255 | [5] 0.125 | [6] 0.071 | [7] -0.005 | [8] 0.125 | IRAK-1-4 Inhibitor I -0.025

CDKN1C (UniProt P49918)
inactive: erlotinib -0.021 | [1] 0.34 | [2] -0.015 | [3] -0.159 | [4] 0.065 | [5] -0.032 | [7] 0.053 | [8] 0.009 | IRAK-1-4 Inhibitor I 0.069
active: [6] -0.461

CBFA2T3 (UniProt O75081)
inactive: erlotinib -0.012 | [1] -0.01 | [2] -0.002 | [3] -0.006 | [4] 0.016 | [5] 0.004 | [6] -0.01 | [7] -0.043 | [8] -0.093 | IRAK-1-4 Inhibitor I -0.027

ATAD3B (UniProt Q5T9A4)
inactive: erlotinib -0.016 | [1] 0.031 | [2] -0.111 | [3] 0.029 | [4] 0.019 | [5] -0.017 | [6] 0.096 | [7] 0.018 | [8] -0.009 | IRAK-1-4 Inhibitor I 0.032

CAMKK1 isoform 2 (UniProt Q8N5S9)
inactive: erlotinib -0.037 | [1] 0.042 | [2] -0.003 | [3] -0.085 | [4] 0.043 | [5] -0.01 | [6] 0.042 | [7] -0.076 | [8] -0.069 | IRAK-1-4 Inhibitor I 0.001

CDAN1 (UniProt Q8IWY9)
inactive: erlotinib 0.006 | [1] -0.01 | [2] 0.048 | [3] -0.025 | [4] -0.012 | [5] -0.04 | [6] -0.063 | [7] -0.001 | [8] 0 | IRAK-1-4 Inhibitor I 0.003

CARNMT1 (UniProt Q8N4J0)
inactive: erlotinib 0 | [1] 0.004 | [2] 0.028 | [3] -0.019 | [4] 0.029 | [5] -0.015 | [6] -0.05 | [7] -0.008 | [8] -0.011 | IRAK-1-4 Inhibitor I 0.029

CES2 isoform 4 (UniProt O00748)
inactive: erlotinib -0.014 | [1] 0.006 | [2] -0.012 | [3] 0.041 | [4] -0.035 | [5] 0.087 | [6] -0.067 | [7] 0.053 | [8] -0.031 | IRAK-1-4 Inhibitor I 0.075

C1orf112 (UniProt Q9NSG2)
inactive: erlotinib -0.053 | [1] 0.015 | [2] 0.079 | [3] -0.008 | [4] -0.057 | [5] 0.026 | [6] 0 | [7] -0.046 | [8] 0.054 | IRAK-1-4 Inhibitor I -0.034

CDK1 (UniProt P06493)
inactive: erlotinib -0.038 | [1] 0.046 | [2] -0.019 | [3] -0.031 | [4] -0.002 | [5] -0.01 | [6] -0.051 | [7] -0.007 | [8] -0.002 | IRAK-1-4 Inhibitor I -0.017

ATE1 isoform 2 (UniProt O95260)
UniProt O95260, sequence (O95260 whole entry, looked up): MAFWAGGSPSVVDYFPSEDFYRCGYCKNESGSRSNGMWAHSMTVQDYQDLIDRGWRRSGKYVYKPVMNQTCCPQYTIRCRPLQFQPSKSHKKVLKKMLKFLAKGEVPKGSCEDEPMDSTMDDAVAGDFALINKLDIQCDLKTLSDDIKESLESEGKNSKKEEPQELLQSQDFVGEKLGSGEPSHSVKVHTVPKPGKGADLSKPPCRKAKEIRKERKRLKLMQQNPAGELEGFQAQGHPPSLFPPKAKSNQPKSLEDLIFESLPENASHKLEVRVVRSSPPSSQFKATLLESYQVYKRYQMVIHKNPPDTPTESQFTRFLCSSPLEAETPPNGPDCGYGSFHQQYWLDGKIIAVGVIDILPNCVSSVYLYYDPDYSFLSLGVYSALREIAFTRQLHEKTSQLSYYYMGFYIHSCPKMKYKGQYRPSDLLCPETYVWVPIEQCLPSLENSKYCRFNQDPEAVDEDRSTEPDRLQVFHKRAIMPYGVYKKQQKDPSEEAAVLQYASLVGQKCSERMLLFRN
inactive: erlotinib -0.022 | [1] -0.01 | [2] 0.002 | [3] -0.063 | [4] 0.027 | [5] 0.007 | [6] 0.021 | [7] 0.054 | [8] 0.013 | IRAK-1-4 Inhibitor I -0.038

CCDC85B (UniProt Q15834)
inactive: erlotinib -0.126 | [1] 0.22 | [2] -0.066 | [3] -0.022 | [4] -0.001 | [5] -0.058 | [6] 0.015 | [7] -0.361 | [8] -0.203 | IRAK-1-4 Inhibitor I 0.011

ATP2B4 (UniProt P23634)
UniProt P23634, sequence (P23634 whole entry, looked up): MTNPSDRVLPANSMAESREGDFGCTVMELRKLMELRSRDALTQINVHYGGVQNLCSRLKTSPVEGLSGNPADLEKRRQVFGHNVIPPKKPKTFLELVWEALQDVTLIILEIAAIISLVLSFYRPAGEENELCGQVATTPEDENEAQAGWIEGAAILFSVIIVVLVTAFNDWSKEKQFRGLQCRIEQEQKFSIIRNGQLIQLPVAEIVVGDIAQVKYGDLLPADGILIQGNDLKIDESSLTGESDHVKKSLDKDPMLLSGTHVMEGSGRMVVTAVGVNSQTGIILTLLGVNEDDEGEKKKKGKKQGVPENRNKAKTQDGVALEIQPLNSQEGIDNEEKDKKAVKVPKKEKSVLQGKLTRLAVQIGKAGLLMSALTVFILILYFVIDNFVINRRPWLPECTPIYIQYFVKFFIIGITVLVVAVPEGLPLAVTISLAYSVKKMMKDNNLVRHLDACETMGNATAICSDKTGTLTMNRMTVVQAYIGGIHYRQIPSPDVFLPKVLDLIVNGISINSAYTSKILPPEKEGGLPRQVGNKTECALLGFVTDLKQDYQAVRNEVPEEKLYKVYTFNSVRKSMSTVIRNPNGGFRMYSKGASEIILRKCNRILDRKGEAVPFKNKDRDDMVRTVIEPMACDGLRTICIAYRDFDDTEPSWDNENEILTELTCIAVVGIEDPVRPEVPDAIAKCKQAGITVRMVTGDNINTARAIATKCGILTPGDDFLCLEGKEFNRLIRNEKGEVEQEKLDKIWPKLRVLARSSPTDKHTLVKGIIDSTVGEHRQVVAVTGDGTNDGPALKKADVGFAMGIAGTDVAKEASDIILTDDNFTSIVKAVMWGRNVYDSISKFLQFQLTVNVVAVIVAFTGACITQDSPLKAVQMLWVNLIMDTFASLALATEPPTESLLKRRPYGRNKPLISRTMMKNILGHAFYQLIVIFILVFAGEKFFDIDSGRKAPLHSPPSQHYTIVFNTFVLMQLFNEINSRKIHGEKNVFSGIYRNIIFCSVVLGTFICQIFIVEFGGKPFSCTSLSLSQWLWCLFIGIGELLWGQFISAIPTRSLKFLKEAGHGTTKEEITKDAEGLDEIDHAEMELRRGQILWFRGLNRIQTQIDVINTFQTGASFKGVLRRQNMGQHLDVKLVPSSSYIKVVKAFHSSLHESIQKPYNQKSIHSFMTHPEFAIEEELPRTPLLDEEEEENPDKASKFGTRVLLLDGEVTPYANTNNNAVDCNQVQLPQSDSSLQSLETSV
inactive: erlotinib 0.021 | [1] 0.023 | [2] 0.012 | [3] 0.024 | [4] 0.019 | [5] -0.015 | [6] -0.018 | [7] 0.017 | [8] 0.045 | IRAK-1-4 Inhibitor I -0.028

CCNB1 (UniProt P14635)
inactive: erlotinib -0.013 | [1] 0.008 | [2] 0.032 | [3] -0.019 | [4] 0.01 | [5] 0.001 | [6] -0.11 | [7] -0.034 | [8] 0.026 | IRAK-1-4 Inhibitor I 0.01

CASP6 (UniProt P55212)
inactive: erlotinib -0.006 | [1] 0.031 | [2] -0.006 | [3] -0.004 | [4] 0.006 | [5] 0 | [6] -0.005 | [7] 0.012 | [8] 0.017 | IRAK-1-4 Inhibitor I 0.015

CDC123 (UniProt O75794)
UniProt O75794, sequence (O75794 whole entry, looked up): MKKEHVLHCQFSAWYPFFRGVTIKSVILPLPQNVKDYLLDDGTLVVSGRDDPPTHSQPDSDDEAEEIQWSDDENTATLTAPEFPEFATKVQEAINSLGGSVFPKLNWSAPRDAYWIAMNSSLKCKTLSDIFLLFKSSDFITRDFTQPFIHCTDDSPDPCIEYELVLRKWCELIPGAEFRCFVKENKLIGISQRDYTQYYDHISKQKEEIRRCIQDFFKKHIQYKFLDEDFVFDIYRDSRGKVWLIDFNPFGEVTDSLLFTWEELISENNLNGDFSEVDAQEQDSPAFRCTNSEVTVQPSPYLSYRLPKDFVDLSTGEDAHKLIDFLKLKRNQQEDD
inactive: erlotinib 0.013 | [1] -0.02 | [2] -0.011 | [3] -0.006 | [4] -0.06 | [5] -0.006 | [6] 0.013 | [7] 0 | [8] -0.004 | IRAK-1-4 Inhibitor I -0.025
